This is an account of results in the supplement of paper PMC6555819.

This assay deals with VDR:RXRa (NR concentration 270 nM, RXRa partner concentration 90 nM). The experiment in a line: PBM binding z-score (relative to random genomic background probes); higher = stronger binding; sequences stand for … in GC…GCGATTGACAGCGTAGAATGAAGG
The procedure:
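Protein-binding microarray (Agilent 4x180K custom design, double-stranded 60-nt probes: 5' GC cap, 34-nt variable region, 24-nt constant primer region; full probe sequence given). Purified or IVT nuclear receptor:RXRα heterodimers (3:1 NR:RXRα, mostly 270:90 nM) or homodimers were incubated for 1 h in PBS with 2% milk and no ligand, then detected with Alexa488 antibodies. Fluorescence from o1-orientation probes (~5 replicates averaged) was converted to z-scores against 500 random hg19 background probes. Variable regions are seed direct-repeat (DR0–DR5) sites, all their single-nucleotide variants and half-site ablations.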
As to TGATATAGGTAAACAGGTGAAAGTCCGTAAGTTA, the PBM binding z-score is 0.405.
As to CCTACTGGGCCATCAGGTCATTGCTATCAACGTT, the PBM binding z-score turned out to be 1.71.
For TCATATAGCTAAACAGGTGAAAGTCCGTAAGTTA, the PBM binding z-score came to 0.43.
The result for ATCGAAGGGTCGAGGTGAGTATAGAGAAAGGGAA reads 1.37; that for TCTATTAGTTGAAGGCCAACCGACGAGTCCGTTT, 1.02; that for ACTTACGGGTTAACGAGGTTATAGCACGCGTATA, 6.31.
The result for CGAACTAGGTCAAGGACAGGGAATCTCCGCACGC reads 1.09.
The result for CCTAGATGGTCAAGGTCACACACGCTATAGGTAC reads 4.15; that for AATACAGGGTCATTGTAGGCCAGAGTACGCACAG, 5.08; that for CCTTACGGGGCAAGGTTATAGCACGGGTGGTACG, 0.0431.
CGTCAAAGTTCAAGGTAGCGTAACAGAAAGCAGC registered a PBM binding z-score of 3.68.
In turn, CCCTACGGGTCACTGACAGGTTATAGCATTTGGA yielded a PBM binding z-score of 3.56.
The same measure for TCTTGTAGATAAGCAGGTTAAGAAAGCTGGCCAA: 0.177; for TCTCGGAGGACACGAAAGGTCAGAGATCGACATC: 3.42; for CCTCGGAGGACAGAAGATCAGAGCTGTCCGCTTT: -0.618.
The same measure for GGAACGAGGGCAAGTCGATAGCAGAGTTTGATGG: 0.364; for TAGCCTAGGTCAGATCGGGCCAGTAGACGCTATA: 0.169.
The same measure for CCGAGTGGGTTATGGGGCATTCAGGCAACGGTGA: -0.199; for ATCTCTAGGTAACGAGTTCAGTGAAAGAGAGGAC: 3.5.
In turn, GCTGATAGGTCAGGTTGGTCAGCTAACGGGTACG gave a PBM binding z-score of 1.58.
The result for CCTAGTGGGCCATCAGGTCATTGATATCAACGTT reads 1.61; that for GCTCGGAGGACAAAGTCAGAGCTTTGTCCGTAGA, -0.556.
The result for CCGACTGGGCCAGAAAGGTTACCATACCATCCGG reads 0.479; that for AGAATGAGGTGATTAAGATCAGGGAATTGCGGTC, 0.0675.
The result for CCTACTGGGCCAAAAAGGTCATTGTTGCCGATAA reads 4.46.
With CGAACTCGGTCAAGGACAGTGAATCTCCGCACGC, the PBM binding z-score was found to be 0.0619.
With TCATATAGGTAATACAGGTAAAAGTCGGCATCTA, the PBM binding z-score was determined as 1.24.
The same measure for TCTAGTTGGTCACGGAGGTCACACACGACGGGTA: 5.62.
Take AGAATGAGGTTATTAAGATCAGGGTATTGCGGTC: the PBM binding z-score came out at 2.43.
The result for AATACAGGGTCATCGTAGGCCAGAGGACGCACAG reads 5.19; that for AGAATGAGGTTACCAAAGATCAGGAAAACGCTTG, 1.35; that for CGTCCAAGGTCCTAGGAGGTCAGTGAAGACAGAT, 2.88.
The same measure for CAAACTAGGCCACGAAAGGTCAAAGTCGAATGAC: 4.9; for CGTCAAAGTACAACTAAGGTAACGTAAAGCACGC: 0.523; for CAAACTAGGTCAGGAAAGGTCAAAGTCGAATGAC: 6.31.
The same measure for GATACAGGGTCAAGGCCAGACTACGCGTATTGAT: 4.28; for ATCGCAAGGTCGACGAGGTGAGTATACACCGTTT: 4.11.
The sequence TGAATGAGGTTAAAGAACAGGGAACGTGGCGTCG showed a PBM binding z-score of 1.12.
The result for CCCACTGGGCCAAGGTCATTGATCAGTCAAAGCA reads 2.94; that for TCTTGTAGATCAACAGGAGGTTCAGAAAGATCGA, 0.595.
